Source: the supplement of paper PMC11732987, “Enantioselective OTUD7B fragment discovery through chemoproteomics screening and high-throughput optimisation” (Communications Chemistry, 2025)

Tests used:
Test in all cases: log2 ratio of Biotin-Ahx-Ub-VS probe labelling (fragment/DMSO); higher = less target engagement (more negative = stronger competition), active = hit call of the paper (q ≤ 0.05, log2 ratio ≤ -1)
Settings in all cases: compound concentration: 200 uM; treatment time: 3 h
USP42 = target: T1, USP42 (UniProt Q9H9J4)
T1 sequence (whole entry): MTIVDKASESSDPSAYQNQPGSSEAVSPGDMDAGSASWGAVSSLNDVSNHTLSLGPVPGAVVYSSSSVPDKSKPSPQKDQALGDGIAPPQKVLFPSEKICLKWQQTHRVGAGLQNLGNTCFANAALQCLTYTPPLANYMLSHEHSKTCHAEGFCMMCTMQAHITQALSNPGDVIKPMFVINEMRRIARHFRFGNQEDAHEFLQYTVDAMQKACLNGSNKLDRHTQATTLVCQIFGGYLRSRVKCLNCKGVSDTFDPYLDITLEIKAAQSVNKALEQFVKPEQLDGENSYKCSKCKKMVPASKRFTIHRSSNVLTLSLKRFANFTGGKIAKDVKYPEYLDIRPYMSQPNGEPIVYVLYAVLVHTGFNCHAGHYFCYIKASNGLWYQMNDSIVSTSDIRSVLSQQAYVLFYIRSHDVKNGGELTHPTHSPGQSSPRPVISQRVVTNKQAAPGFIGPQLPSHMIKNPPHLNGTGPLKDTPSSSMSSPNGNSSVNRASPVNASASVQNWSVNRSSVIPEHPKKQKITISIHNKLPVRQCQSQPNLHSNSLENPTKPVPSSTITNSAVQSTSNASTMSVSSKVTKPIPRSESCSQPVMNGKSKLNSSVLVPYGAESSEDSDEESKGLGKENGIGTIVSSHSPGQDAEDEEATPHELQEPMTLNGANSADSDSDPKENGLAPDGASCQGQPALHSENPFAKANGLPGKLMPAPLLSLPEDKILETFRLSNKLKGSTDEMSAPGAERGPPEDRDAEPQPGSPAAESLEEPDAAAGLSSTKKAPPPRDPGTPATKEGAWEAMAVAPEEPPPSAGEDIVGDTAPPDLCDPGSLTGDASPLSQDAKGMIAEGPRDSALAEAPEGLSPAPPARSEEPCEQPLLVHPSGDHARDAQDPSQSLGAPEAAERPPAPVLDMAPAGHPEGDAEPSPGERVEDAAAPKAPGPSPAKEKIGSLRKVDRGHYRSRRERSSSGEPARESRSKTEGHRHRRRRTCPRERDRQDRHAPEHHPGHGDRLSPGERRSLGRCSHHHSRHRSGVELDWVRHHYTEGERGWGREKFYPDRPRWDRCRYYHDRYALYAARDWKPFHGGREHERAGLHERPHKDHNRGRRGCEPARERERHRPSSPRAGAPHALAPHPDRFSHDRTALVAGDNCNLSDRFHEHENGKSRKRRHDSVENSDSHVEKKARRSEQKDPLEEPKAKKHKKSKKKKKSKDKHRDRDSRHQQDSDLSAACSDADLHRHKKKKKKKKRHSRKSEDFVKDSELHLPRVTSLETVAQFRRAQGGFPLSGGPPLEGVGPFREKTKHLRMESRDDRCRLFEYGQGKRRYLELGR
Procedure, shortened: (§1)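 HEK293T lysate (495 µg per sample, in Tris/CHAPS/IGEPAL buffer with protease inhibitors) was treated in triplicate with fragment at 200 µM or with DMSO for 3 h. It was then treated with Biotin-Ahx-Ub-VS (0.5 µM final) for 1 h. Labelled DUBs were NeutrAvidin-enriched, digested with LysC and trypsin, and run by diaPASEF LC-MS/MS. Spectronaut label-free quantities were global-median-normalised. Values are average log2 ratios fragment/DMSO by unpaired t-test, using proteins with ≥2 unique peptides.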

USP46 = USP46 (UniProt P62068)
Procedure, shortened: as §1

USP47 = target: T2, USP47 (UniProt Q96K76)
T2 sequence (whole entry): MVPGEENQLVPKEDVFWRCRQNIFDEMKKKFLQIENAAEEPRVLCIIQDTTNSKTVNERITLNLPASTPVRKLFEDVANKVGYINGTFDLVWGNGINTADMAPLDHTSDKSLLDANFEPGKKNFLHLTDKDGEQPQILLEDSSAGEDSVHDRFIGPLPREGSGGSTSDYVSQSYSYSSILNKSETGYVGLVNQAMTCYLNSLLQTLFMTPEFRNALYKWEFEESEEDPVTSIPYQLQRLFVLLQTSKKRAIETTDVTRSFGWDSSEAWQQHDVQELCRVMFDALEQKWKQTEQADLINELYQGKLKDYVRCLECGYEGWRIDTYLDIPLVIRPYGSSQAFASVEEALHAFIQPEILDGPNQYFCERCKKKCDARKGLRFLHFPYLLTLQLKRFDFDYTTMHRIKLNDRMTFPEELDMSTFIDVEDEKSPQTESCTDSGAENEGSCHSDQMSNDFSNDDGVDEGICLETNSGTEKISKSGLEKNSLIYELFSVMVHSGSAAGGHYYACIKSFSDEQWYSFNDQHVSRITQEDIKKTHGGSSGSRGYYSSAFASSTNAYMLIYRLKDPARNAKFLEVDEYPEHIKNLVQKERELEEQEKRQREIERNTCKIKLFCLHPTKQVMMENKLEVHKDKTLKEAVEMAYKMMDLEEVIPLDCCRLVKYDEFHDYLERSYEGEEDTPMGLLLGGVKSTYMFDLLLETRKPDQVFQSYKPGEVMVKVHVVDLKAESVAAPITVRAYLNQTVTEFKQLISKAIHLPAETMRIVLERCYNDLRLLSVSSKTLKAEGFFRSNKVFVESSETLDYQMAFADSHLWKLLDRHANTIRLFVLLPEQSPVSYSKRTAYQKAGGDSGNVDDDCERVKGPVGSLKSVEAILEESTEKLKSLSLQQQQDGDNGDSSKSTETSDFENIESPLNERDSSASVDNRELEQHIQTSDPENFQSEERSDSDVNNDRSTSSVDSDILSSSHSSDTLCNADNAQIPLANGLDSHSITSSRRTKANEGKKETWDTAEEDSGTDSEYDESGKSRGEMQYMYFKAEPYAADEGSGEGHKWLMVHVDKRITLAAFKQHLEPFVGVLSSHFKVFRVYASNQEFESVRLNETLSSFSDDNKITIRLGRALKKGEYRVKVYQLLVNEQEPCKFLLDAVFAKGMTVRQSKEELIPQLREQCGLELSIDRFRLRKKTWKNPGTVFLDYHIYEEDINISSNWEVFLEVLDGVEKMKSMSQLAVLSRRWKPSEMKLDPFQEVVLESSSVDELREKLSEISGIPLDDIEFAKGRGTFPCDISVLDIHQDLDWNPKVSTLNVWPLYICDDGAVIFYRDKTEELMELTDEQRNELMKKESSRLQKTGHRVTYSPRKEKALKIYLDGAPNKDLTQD
Procedure, shortened: as §1

USP48 = target: T3, USP48 (UniProt Q86UV5)
T3 sequence (whole entry): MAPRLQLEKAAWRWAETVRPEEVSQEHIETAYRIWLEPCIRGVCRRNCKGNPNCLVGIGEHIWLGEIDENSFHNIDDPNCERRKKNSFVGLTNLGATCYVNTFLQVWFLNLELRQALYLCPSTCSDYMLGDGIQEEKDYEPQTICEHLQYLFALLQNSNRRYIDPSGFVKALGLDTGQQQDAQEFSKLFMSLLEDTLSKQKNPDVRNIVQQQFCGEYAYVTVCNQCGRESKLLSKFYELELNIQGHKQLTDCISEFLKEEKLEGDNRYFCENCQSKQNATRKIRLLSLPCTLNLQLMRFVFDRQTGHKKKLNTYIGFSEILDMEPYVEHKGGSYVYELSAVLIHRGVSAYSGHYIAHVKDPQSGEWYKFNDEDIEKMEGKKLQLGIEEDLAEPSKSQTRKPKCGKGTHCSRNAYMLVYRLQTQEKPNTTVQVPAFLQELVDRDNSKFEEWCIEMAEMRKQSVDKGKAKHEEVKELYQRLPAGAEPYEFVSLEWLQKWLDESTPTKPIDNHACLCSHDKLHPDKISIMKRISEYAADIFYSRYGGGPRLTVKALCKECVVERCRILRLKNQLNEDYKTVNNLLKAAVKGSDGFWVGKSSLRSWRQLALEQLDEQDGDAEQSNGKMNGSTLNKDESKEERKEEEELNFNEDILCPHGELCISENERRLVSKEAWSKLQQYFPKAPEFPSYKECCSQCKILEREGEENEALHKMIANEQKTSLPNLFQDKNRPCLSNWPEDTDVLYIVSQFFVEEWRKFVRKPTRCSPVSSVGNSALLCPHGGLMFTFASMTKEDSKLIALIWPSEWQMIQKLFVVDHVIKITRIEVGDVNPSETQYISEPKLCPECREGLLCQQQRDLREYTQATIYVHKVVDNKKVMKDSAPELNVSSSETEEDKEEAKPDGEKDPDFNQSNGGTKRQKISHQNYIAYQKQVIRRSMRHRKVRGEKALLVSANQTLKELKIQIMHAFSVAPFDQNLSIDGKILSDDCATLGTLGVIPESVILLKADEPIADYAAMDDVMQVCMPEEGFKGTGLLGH
Procedure, shortened: as §1

USP5 = target: T4, USP5 (UniProt P45974)
T4 sequence (whole entry): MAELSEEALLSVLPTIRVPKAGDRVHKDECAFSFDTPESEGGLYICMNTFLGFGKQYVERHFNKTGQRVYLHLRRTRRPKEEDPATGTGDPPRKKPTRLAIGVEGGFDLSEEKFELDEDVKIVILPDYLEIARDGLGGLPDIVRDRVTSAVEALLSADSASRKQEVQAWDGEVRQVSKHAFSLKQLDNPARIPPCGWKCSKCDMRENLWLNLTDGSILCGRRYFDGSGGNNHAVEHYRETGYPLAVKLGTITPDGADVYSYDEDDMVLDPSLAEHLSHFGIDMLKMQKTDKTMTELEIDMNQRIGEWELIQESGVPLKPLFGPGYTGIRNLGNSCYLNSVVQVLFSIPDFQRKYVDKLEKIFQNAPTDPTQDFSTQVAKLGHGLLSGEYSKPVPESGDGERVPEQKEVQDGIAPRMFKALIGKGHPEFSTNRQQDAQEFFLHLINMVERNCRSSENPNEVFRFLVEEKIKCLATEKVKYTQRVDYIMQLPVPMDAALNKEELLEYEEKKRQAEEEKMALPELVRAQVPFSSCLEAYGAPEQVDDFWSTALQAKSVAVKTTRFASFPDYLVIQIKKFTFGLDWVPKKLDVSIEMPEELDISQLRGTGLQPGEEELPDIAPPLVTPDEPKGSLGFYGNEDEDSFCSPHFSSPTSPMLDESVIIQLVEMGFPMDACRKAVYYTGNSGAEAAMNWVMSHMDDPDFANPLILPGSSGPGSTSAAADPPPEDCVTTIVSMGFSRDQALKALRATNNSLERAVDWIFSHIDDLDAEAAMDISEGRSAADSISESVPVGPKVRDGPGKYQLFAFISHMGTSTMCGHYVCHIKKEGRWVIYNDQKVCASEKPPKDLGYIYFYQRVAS
Procedure, shortened: as §1

USP54 = USP54 (UniProt Q70EL1)
Procedure, shortened: as §1

USP7 = USP7 (UniProt Q93009)
Procedure, shortened: as §1

USP8 = target: T5, USP8 (UniProt P40818)
T5 sequence (whole entry): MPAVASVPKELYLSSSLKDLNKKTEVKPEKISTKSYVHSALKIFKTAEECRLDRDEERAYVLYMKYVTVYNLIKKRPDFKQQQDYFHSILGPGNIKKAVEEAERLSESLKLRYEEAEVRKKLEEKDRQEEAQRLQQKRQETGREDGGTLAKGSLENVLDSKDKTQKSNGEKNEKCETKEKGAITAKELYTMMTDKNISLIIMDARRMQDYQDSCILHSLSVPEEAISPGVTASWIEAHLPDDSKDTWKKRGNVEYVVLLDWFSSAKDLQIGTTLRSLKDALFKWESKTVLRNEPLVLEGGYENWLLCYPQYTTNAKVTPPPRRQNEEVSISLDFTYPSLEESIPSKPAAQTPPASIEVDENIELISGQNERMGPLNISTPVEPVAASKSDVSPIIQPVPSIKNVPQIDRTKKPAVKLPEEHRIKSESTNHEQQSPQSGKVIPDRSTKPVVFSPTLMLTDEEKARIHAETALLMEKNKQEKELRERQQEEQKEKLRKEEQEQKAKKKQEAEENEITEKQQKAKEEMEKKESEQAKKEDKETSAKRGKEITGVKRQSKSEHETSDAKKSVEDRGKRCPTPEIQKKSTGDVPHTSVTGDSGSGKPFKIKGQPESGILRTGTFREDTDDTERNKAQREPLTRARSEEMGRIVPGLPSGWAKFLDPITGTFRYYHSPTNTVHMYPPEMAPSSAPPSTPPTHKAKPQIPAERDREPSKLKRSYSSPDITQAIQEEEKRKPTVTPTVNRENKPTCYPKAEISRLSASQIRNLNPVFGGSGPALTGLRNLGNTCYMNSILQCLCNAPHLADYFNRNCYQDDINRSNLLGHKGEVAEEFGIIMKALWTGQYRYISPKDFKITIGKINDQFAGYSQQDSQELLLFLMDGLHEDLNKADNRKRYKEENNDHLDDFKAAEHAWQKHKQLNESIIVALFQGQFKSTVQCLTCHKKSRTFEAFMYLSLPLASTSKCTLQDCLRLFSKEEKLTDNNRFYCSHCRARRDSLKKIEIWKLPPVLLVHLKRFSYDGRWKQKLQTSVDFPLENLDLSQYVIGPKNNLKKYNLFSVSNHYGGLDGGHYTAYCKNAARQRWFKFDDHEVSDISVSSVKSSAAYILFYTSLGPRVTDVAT
Procedure, shortened: as §1

Measured: log2 ratio of Biotin-Ahx-Ub-VS probe labelling

USP7, sequence (Q93009 whole entry, looked up): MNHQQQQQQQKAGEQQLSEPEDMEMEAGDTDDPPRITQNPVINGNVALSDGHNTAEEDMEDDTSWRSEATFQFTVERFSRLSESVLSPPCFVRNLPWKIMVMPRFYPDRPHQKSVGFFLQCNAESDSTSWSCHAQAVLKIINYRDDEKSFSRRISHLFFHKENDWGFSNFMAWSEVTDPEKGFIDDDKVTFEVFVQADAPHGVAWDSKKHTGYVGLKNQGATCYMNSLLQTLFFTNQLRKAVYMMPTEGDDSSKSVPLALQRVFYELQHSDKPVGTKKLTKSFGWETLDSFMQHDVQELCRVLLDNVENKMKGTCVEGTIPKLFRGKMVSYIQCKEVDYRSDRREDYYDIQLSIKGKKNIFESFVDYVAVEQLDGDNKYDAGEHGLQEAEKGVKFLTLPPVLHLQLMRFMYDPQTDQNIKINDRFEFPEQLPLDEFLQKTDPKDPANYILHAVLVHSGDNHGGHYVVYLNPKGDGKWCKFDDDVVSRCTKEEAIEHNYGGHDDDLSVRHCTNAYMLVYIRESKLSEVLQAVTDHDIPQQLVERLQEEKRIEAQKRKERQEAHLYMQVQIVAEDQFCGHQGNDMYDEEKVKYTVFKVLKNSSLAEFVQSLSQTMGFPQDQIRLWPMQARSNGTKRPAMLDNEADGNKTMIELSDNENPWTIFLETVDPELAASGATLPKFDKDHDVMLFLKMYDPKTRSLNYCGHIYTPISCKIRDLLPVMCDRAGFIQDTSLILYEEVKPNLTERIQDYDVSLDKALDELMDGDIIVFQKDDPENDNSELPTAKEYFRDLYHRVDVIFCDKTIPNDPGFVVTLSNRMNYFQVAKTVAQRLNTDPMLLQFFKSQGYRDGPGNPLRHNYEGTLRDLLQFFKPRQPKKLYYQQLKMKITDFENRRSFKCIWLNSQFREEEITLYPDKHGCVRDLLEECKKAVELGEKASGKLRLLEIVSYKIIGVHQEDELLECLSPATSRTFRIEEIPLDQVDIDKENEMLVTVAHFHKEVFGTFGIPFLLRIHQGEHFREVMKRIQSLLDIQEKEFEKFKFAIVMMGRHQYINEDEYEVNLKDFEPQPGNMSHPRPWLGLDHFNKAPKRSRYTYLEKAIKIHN
USP46, sequence (P62068 whole entry): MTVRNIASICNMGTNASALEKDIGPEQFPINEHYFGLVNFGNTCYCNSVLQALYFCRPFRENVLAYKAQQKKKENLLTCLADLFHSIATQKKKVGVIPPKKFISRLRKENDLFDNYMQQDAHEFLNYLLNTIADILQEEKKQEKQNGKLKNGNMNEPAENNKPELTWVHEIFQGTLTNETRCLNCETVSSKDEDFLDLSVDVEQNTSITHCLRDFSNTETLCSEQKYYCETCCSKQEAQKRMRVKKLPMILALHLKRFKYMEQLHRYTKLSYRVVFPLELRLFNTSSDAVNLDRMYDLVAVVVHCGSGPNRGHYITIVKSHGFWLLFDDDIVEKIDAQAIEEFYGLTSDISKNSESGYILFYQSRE
USP54, sequence (Q70EL1 whole entry): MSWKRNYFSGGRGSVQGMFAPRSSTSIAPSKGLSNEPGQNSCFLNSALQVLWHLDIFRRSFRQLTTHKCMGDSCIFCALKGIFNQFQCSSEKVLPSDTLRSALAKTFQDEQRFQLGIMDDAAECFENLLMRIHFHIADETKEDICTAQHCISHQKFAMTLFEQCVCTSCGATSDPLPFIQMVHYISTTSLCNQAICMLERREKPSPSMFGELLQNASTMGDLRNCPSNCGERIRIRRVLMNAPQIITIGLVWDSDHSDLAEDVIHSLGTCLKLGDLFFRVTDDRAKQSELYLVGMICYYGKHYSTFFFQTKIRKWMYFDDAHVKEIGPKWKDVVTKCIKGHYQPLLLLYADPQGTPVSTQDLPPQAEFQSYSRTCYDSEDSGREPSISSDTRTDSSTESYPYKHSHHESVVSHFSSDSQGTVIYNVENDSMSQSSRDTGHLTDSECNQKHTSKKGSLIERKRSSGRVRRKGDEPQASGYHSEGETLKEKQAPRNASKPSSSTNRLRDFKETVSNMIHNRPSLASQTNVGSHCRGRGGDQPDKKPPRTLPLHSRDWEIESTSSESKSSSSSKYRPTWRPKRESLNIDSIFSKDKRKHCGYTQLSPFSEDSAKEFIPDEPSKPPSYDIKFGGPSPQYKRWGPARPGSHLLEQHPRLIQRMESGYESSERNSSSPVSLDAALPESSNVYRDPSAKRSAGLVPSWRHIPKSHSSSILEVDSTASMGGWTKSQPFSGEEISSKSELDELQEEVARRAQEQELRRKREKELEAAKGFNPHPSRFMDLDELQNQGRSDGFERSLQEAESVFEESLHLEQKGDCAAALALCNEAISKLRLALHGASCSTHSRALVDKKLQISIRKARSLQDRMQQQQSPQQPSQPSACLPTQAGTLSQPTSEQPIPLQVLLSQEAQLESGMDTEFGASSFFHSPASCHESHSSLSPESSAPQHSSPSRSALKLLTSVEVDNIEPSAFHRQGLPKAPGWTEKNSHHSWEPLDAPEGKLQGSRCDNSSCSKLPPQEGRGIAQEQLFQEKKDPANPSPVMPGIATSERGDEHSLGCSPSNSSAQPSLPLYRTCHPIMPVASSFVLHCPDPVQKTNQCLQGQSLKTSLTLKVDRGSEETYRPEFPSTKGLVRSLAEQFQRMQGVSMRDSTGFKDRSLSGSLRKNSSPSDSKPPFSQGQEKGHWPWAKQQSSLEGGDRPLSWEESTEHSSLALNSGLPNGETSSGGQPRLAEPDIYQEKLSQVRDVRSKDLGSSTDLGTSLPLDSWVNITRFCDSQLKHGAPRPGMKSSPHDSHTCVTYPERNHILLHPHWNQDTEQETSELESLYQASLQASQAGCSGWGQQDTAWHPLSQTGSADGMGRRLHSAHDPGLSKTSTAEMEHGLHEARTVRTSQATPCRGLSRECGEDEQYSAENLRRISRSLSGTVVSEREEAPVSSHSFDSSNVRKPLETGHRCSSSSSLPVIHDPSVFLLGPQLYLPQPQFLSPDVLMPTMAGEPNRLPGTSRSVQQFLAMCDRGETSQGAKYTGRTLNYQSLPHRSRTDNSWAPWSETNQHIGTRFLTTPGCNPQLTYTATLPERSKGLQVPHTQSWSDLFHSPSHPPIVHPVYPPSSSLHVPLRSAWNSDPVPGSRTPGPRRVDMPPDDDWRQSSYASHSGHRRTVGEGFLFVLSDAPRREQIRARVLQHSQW

C#Cc1cccc(NC(=O)CCl)c1
inactive: USP42 0.466 | USP46 -0.0515 | USP47 -0.468 | USP48 -0.362 | USP5 -0.268 | USP54 -0.249 | USP7 -0.56 | USP8 -0.179
